Experimental findings from PubChem BioAssay AID1347165 (National Center for Advancing Translational Sciences (NCATS), 2019) are described below.

In all, about 220,000 compounds went through this assay and about 5,700 (2.6%) were called active. About 18% were inconclusive and are not listed. Calls follow the shape of the dose curve; as a rule, active = well fitted inhibition curve with a large enough effect; inconclusive = small, poorly fitted or top-dose-only effect; inactive = no such curve, though single readings can be large or run the other way. The list comes from a sample in which actives are over-represented; it also holds similar structures and randomly drawn compounds. Entries that show only a call come without a potency.
Potency is read from the fitted curve at half-maximal effect.

Chain of Lysine-specific demethylase 5B (Homo sapiens) (Q9UGL1 whole entry, looked up): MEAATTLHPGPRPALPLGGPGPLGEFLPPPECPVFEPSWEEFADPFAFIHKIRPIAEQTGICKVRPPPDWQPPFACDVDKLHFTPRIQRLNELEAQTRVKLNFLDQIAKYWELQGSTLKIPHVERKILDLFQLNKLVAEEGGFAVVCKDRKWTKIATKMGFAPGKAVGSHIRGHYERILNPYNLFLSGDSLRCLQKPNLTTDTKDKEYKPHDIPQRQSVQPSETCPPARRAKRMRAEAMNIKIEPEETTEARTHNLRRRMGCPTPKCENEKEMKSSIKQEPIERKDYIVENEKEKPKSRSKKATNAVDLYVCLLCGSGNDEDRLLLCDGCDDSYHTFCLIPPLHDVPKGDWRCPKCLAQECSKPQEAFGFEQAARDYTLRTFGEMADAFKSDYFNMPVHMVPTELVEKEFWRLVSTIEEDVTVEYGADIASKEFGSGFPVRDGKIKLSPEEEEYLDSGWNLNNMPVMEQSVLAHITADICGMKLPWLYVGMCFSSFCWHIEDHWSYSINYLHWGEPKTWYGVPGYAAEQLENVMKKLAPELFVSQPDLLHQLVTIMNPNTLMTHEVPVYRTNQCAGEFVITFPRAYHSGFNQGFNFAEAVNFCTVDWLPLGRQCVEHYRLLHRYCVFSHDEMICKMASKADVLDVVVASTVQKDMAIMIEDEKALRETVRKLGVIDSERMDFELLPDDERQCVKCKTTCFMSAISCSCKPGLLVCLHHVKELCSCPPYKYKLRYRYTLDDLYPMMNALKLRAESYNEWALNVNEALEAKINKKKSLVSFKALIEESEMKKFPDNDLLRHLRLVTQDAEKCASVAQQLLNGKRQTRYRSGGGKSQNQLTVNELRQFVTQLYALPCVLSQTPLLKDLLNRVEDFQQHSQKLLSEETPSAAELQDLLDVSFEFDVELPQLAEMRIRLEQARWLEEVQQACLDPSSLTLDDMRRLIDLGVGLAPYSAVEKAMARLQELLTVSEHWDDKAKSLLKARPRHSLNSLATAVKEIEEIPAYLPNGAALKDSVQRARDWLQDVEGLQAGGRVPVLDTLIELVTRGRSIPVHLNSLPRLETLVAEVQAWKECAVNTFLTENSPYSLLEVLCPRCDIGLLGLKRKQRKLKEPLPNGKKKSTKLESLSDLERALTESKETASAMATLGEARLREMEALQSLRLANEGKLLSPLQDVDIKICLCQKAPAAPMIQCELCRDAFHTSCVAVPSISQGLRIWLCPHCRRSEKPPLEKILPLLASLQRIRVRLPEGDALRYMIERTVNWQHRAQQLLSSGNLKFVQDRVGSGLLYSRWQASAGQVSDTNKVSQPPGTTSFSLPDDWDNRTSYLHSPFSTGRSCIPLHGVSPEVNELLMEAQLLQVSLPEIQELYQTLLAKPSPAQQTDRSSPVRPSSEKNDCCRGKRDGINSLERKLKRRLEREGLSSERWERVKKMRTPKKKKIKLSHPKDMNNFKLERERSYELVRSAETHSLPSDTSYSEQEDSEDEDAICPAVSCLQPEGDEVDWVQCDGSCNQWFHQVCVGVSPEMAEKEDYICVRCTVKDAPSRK

This experiment concerns the target Lysine-specific demethylase 5B (Homo sapiens) (UniProt Q9UGL1). Put plainly: Primary screen for KDM5B Histone Demethylases FDH-coupled qHTS. Also: nearly all actives have a fitted effect of over 70% in size. The settings on record: FDH-coupled NADH fluorescence (FDH is formaldehyde dehydrogenase); series mostly up to 57.7 µM. From the text: Assay Submitter (PI): Qin Yan, Ph.D. (Yale University) and Xiaodong Cheng, Ph.D. (MD Anderson) This project was funded as part of the NCI NEXT Program and Chemical Biology Consortium (CBC) The histone demethylases, KDM5A and KDM5B catalyze the demethylation of lysine 4 on histone H3 (H3K4me3/2). They are overexpressed in a variety of cancers and have been implicated in cancer cell growth, metastasis, drug resistance, and tumor growth. KDM5A is amplified and overexpressed in breast and gastric cancer; and is translocated in leukemia. While KDM5B is highly expressed in human mammary tumors and breast cancer cell lines, but not in normal adult breast tissue. Moreover, knockdown of KDM5B leads to upregulation of tumor suppressor genes, including BRCA1. The goal of this project is to employ qHTS to identify selective small molecule inhibitors of KDM5A/B demethylase activity to better understand the role of KDM5 in cancer and to develop novel therapies. We employed an FDH-coupled assay previously reported by Sakurai et al. to monitor in vitro KDM5 demethylase activity. Compounds showing dose response inhibition are re-acquired, validated, and tested for non-specific interference with the formaldehyde dehydrogenase (FDH) counterscreen. True inhibitors are validated using an AlphaLisa secondary screen, which employs an H3K4(me2-1)-specific antibody to monitor demethylation of a biotin-tagged H3K4(me3) peptide substrate. Inhibitors are profiled against KDM4A and KDM6A AlphaLisa counterscreens to determine level of demethylase specificity; and against the TruHits counterscreen to eliminate non-specific inhibitory activity on the AlphaLISA detection method. Selective inhibitors identified from the primary and secondary screening are tested in cells using immunofluorescence to monitor global H3K4 tri-methylation as a measure of KDM5A/B inhibition. Early Translation Branch (ETB) National Center for Advancing Translational Sciences (NCATS), Rockville, MD National Institute of Health (NIH), Bethesda, Maryland [1] Sakurai, M et al. A miniaturized screen for inhibitors of Jumonji histone demethylases. Mol Biosyst. 2010 Feb;6(2):357-64. doi: 10.1039/b912993f. Epub 2009 Oct 8.
Materials: 1536-well Black, solid bottom, medium binding assay plate is purchased from Greiner Bio-one. The enzymes (KDM5B) and substrate (H3K4me3/2) are provided by the principal investigators. The buffer for this assay is composed of 50mM HEPES at pH 7.5 with 0.01% Tween-20. FDH coupled Demethylase qHTS protocol: Three microliter enzyme mix (buffer + 200nM KDM5BDeltaAP final concentration) is dispensed into the assay plate using the BioRAPTR Flying Reagent Dispenser (FRD; […]). Compound (at various final concentration) and control solution is pin transferred to the assay plate using the Kalypsys 1536-pin tool apparatus. The assay plate is incubated for 10 min at room temperature followed by addition of 1uL substrate mix (buffer + 100uM ascorbic acid, 50uM ferrous ammonium sulfate, 12.5uM H3K4Me3, 25uM a-ketoglutarate, 0.25 mM NAD+, 0.25 U/mL formaldehyde dehydrogenase using the FRD yielding a total reaction volume of 4 uL. Initial fluorescence (Read1) is detected using the PerkinElmer ViewLux plate reader equipped with 340 nm excitation and 450 nm emission filters. The final fluorescence (Read2) signal is obtained after 30 min of room temperature incubation. Delta RFU is calculated (Read2 - Read1) and is used to generated dose response curves.
On the technique in general: Quantitative high-throughput screening tests each substance at several concentrations.
On to `O=C(COC(=O)CCc1c[nH]c2ccccc12)NC1CC1`, for which the Potency result was “inactive”. On to `COc1ccc(F)cc1-c1ncc2c(n1)OCCN(CC1CC1)C2=O`, for which the Potency is 35.5 µM (active). As to `COc1ccc(OC)c(CCNC(=O)c2nn(C)c3c2CS(=O)(=O)c2ccccc2-3)c1`, the Potency result is “inactive”.

In the case of `CCN(CC)c1nc2ccccc2nc1C(=O)Nc1ccccc1C`, the Potency result is “inactive”. In the case of `O=C(Nc1c(F)cccc1F)c1cc(-c2ccccn2)nc2ccccc12` it was “inactive”. With `Cn1c(=O)[nH]c(=O)c2c1ncn2CC(O)c1ccccc1` (stereo unspecified), the Potency entry is “inactive”. In the case of `CC1CCCN(CC(=O)Nc2oc3ccccc3c(=O)c2-c2ccc(F)cc2)C1` (stereo unspecified) it was “inactive”; in that of `CN1CCC(N2CC[C@H](c3nc4ccccc4s3)C2)CC1`, 28.2 µM (active). For the compound `O=C(Nc1cccnc1)[C@@H]1C[C@@H](c2ccc(F)cc2)N([S+](=O)([O-])c2ccccc2)C1`, the Potency entry was “inactive”.

`O=C(c1ccc2nccn2c1)N1CCOCC1`: the Potency was 100 µM (active). Regarding `Cc1ccccc1-c1ccc(C(=O)NCCCn2ccnc2C(C)C)cn1`, the Potency entry is “inactive”. In the case of `O=C(NCC1Cn2cccc2CN1Cc1ccccc1)c1ccco1` (stereo unspecified) it was 28.2 µM (active); in that of `O=C(NC1CCN(c2cc(-c3ccccc3)[nH]n2)CC1)c1cccs1`, “inactive”; in that of `COC[C@]1(O)CCN(C(=O)c2ccccc2C(F)(F)F)CC1(C)C`, “inactive”. In the case of `O=C(Nc1ccc(N2CCOCC2)c(Cl)c1)c1ccc2c3c(cccc13)CC2`, the Potency entry is “inactive”. On to `Cc1[nH]c2ccccc2c1C=O`, for which the Potency entry was “inactive”. Take `Cc1cc(C)c(-c2nc3ncccc3[nH]2)[nH]1`: the Potency is 35.5 µM (active). Regarding `CC(C)NC(=O)C1(CCO)CCN(c2ncccn2)C1` (stereo unspecified), the Potency is 31.6 µM (active). With `Cc1ccc(CNC(=O)Cc2cn(C)c3ccccc23)cc1`, the Potency result is “inactive”.

Consider `CNc1c(NC(=O)Cc2ccc(OC)c(OC)c2)c(=O)oc2ccccc12`, for which the Potency result was “inactive”. Consider `CN(Cc1ccccc1)C(=O)C1(C)CCCc2cnc(Nc3cccnc3)nc21` (stereo unspecified), for which the Potency entry is “inactive”. In the case of `O=c1[nH]c(C2CCN(Cc3ccccc3)CC2)nc2ccc(F)cc12` it was “inactive”; in that of `COC(=O)C1CCN(C(=O)CC[C@H]2CNC(=O)[C@@H]3[C@@H](CCN3Cc3cccs3)N2C)CC1`, “inactive”; in that of `Cc1cnc(C(=O)N(C)Cc2ccc(Cl)s2)cn1`, “inactive”. For `Cc1nc2ccc(C(=O)NCCCOCC3CC3)cc2nc1C`, the Potency result is “inactive”. On to `Cc1ccc(-c2ccc3nnc(CNC(=O)c4cccnc4)n3n2)cc1C`, for which the Potency was 31.6 µM (active). Turning to `Cc1ccc2c(C(=O)O)cc(NC(=O)C(C)C)cc2n1`, the Potency was 20 µM (active). In the case of `COc1ccc(-c2c(C)oc3cc(OC(=O)c4ccc5c(c4)OCO5)ccc3c2=O)cc1` it was “inactive”; in that of `CCOCC(=O)Nc1nn(-c2cccc(F)c2)c2cccc(N3CCOC3=O)c12`, 28.2 µM (active). As for `Cc1ccccc1C(=O)N1CCN(c2ccc([N+](=O)[O-])c(-n3nc(C)c4ccccc4c3=O)c2)CC1`, the Potency result is “inactive”. Turning to `COc1cccc(C(=O)Oc2ccc(C3(c4ccc(OC(=O)c5cccc(OC)c5)cc4)OC(=O)c4ccccc43)cc2)c1`, the Potency entry is “inactive”. Consider `O=C(O)c1cccc(NC(NC(=O)c2cccs2)C(=O)c2ccccc2)c1` (stereo unspecified), for which the Potency entry is “inactive”.

Regarding `COc1ccc(Nc2cc(C(=O)N3CCOCC3)c3ccccc3n2)cc1`, the Potency result is “inactive”. Regarding `CN(C)C(=O)c1cc(-c2cccc(C(F)(F)F)c2)c2nncn2n1`, the Potency was 100 µM (active). Consider `CCCS(=O)(=O)N1CCC(Cc2nc(-c3cccnc3)n[nH]2)C1` (stereo unspecified), for which the Potency result is “inactive”.

On to `Cc1ccccc1OCc1nnc(SCC(=O)c2ccc(Cl)cc2)n1C`, for which the Potency result is “inactive”. Regarding `Cc1ccc(-n2nnnc2CNC(=O)c2ccccc2C)cc1C`, the Potency entry was “inactive”. In the case of `C/C(=N/NC(=S)NCc1ccccc1)c1cccc(C(F)(F)F)c1`, the Potency result is “inactive”. In the case of `Cc1noc(C)c1CC(=O)N1CCC(c2n[nH]c(=O)n2Cc2ccc(F)cc2)CC1`, the Potency result was “inactive”. Turning to `COc1ccc(C(=O)N2CCc3nc(C(C)C)nc(-c4ccc(Cl)cc4)c3CC2)cc1`, the Potency result is “inactive”. For `O=C(Cc1ccccc1Cl)N1CCN(c2ncnc3nc[nH]c23)CC1`, the Potency entry was “inactive”. As for `C=CCNC(=O)c1cn2c(n1)CN(C(=O)c1ccccc1F)CC2`, the Potency result was “inactive”.

As to `CCCCn1nc(C(=O)NC(CC)CC)c2ccccc2c1=O`, the Potency result is “inactive”.

For the compound `O=S(=O)(Oc1ccccc1C(=S)N1CCOCC1)c1ccc(Cl)cc1`, the Potency entry was “inactive”. On to `CSc1ncc(C(=O)Nc2ccc(Cl)cc2)c(C(F)(F)F)n1`, for which the Potency result was “inactive”.

For the compound `Cc1ccccc1CNC(=O)c1ccc2c(c1)CCCC2`, the Potency entry is “inactive”. Take `N#Cc1ccccc1Sc1ccccc1C(=O)NC1CCCCC1`: the Potency result was “inactive”.

For the compound `Cc1nc2cc(NC(=O)c3ccc(C(=O)c4ccccc4)cc3)ccc2o1`, the Potency entry is “inactive”.

Take `CC(C)NC(=O)CN(C)CC(O)COc1ccc(Cl)cc1` (stereo unspecified): the Potency entry was “inactive”. For `Cc1ccc(N2CCN(C(C(=O)O)c3c[nH]c4cc(NC(=O)C(C)C)ccc34)CC2)c(C)c1` (stereo unspecified), the Potency entry was “inactive”. In the case of `Cc1ccc(-c2ccc3nnc(CNC(=O)c4ccccn4)n3n2)cc1`, the Potency was 31.6 µM (active).
